Test results: PubChem BioAssay (NCATS)
Inconclusive results are not listed. A number with no mark means an inactive call. Activity calls are given as the source filed them. Calls come from the whole dose curve; as a rule, active = well fitted inhibition curve with a large enough effect; inconclusive = small, poorly fitted or top-dose-only effect; inactive = flat fitted curve, though single readings scatter.

System: KB-3-1
Assay: Cytotoxic Profiling of Annotated Libraries Using Quantitative High-Throughput Screening (AID 1296008); note: nearly all actives have a fitted effect of over 60% in size
Conditions: Five cell lines viability, CellTiter-Glo ATP luminescence, 48-72 h; max response: stronger effect = lower value
Description: Cell-based phenotypic screening is a commonly used approach to discover biological pathways, novel drug targets, chemical probes and high-quality hit-to-lead molecules. Many hits identified from high-throughput screening campaign are ruled out through a series of follow-up potency, selectivity/specificity, and cytotoxicity assays. Prioritization of molecules with little or no cytotoxicity for a more in-depth downstream evaluation influence the future direction of projects, so cytotoxicity profiling of the screening libraries at early stage is essential for increasing the likelihood of candidate success. […] For the annotated library, we also examined the primary targets and mechanistic pathways regularly associated with cell death. To our knowledge, this is the first study to use high-throughput screening to profile large libraries for cytotoxicity assessment in both normal and cancer cell lines. In summary, the results generated here constitutes a valuable resource for the scientific community and provides insight on identifying cytotoxic compounds with particular mechanisms of action, and prioritizing compounds with suitable cytotoxicity profile for further evaluation.
A pintool (Kalypsys) was used to transfer 23 nL of compound solution to the 1536-well assay plates. After 48 or 72 hr incubation at 37 degree Celsius, 5% CO2 and 95% humidity, 2.5 uL of CellTiter-Glo (Promega) was dispensed into each well using a dispenser (Aspect Automation, St. Paul, MN) with solenoid valves (Lee Valves, Westbrook CT). Plates were left at room temperature for 10 min before imaging the ATP-coupled luminescence using a ViewLux microplate imager (PerkinElmer, Waltham, MA).
% is set by controls: 0 for no effect and ±100 for the full control effect; potency is the fitted concentration of half-maximal effect.

| SMILES | Potency | max response | outcome |
| --- | --- | --- | --- |
| CN(C)CCN(Cc1ccc(-c2ccc(CNCCc3ccccc3)cc2)cc1)C(=O)CCC1CCCC1 | 4.61 µM (active) | – | – |
| O=P(O)(O)C(O)(Cc1cnc2ccccn12)P(=O)(O)O | – | -1.58% | – |
| COCCCNC(=O)c1ccc(Cn2c(=O)c3ccccc3n(Cc3ccc(C(C)C)cc3)c2=O)cc1 | – | – | inactive |
| C/C=C(\C)C(=O)O[C@H]1C=CC(=O)O[C@H]1/C=C/[C@@H](O)[C@H](C)O | – | -19.4% | – |
| CC(C)C[C@@H](N)C(=O)N[C@H]1C(=O)N[C@@H](CC(N)=O)C(=O)N[C@H]2C(=O)N[C@H]3C(=O)N[C@H](C(=O)N[C@H](C(=O)O)c4cc(O)cc(O)c4-c4cc3ccc4O)[C@H](O)c3ccc(c(Cl)c3)Oc3cc2cc(c3O[C@@H]2O[C@H](CO)[C@@H](O)[C@H](O)[C@H]2O[C@H]2C[C@](C)(N)[C@H](O)[C@H](C)O2)Oc2ccc(cc2Cl)[C@H]1O | – | – | inactive |
| COc1cc(/C=C2\CC[C@H]3COC[C@@H](c4cc(F)c(F)c(F)c4)N3C2=O)ccc1-n1cnc(C)c1 | – | – | inactive |
| C/C(=C(\CCOC(=O)c1ccccc1)SS/C(CCOC(=O)c1ccccc1)=C(/C)N(C=O)Cc1cnc(C)nc1N)N(C=O)Cc1cnc(C)nc1N | – | -12.4% | – |
| CCCn1cc2c(nc(NC(=O)Nc3ccc(OC)cc3)n3nc(-c4ccco4)nc23)n1 | – | 9% | – |
| C=C(C)[C@@H]1CC[C@]2(C(=O)O)CC[C@]3(C(=O)O)[C@H](CCC4[C@@]5(C)CCC(=O)C(C)(C)C5CC[C@]43C)C12 (stereo not given in full) | – | 4.42% | – |
| C=C[C@H](/C=C\c1ccc(O)cc1)c1ccc(O)cc1 | – | -11.7% | – |
| CN(C)C(=O)Nc1cc(-c2ccccc2)ccc1N(C)C | – | -8.42% | – |
| CN1CCN(C(=O)CN[C@@H]2C[C@H]2c2ccc(OCc3ccccc3)cc2)CC1 | – | -22.7% | – |
| Cc1ccc(C)c(NC(=O)[C@@H]2CCCN2S(=O)(=O)c2cccc3cccnc23)c1 | – | 9.71% | – |
| CN(C)C(=O)Nc1cccc(-c2ccc(N(C)C)cc2)c1 | – | -4.8% | – |
| OCC(O)COc1ccc(Cl)cc1 (stereo not given) | – | -9.74% | – |
| COc1ccc(CCN(C)CCCOc2nsc(-c3ccccc3)n2)cc1OC | – | -3.88% | – |
| CN1CC2CN(c3ccc4oc5ccccc5c(=O)c4c3)CC2C1 (stereo not given) | – | -11.6% | – |
| Cc1cc(Nc2ccccc2C(=O)O)ccc1Cl | – | -5.19% | – |
| CC(C)(C)NC(=O)[C@H]1CC[C@H]2[C@@H]3CC=C4C=C(C(=O)O)CC[C@]4(C)[C@H]3CC[C@]12C | – | -6.72% | – |
| CCCC(CCC)C(=O)NCc1ccc2c(cnn2-c2ccccc2OC)c1 | – | -13.4% | – |

| SMILES | Potency | max response | outcome |
| --- | --- | --- | --- |
| O=C(NCC1(N2CCN(c3ccccc3)CC2)CCOCC1)c1cccnc1Sc1ccccc1 | – | 1.24% | – |
| COc1ccc2c(c1O[C@H]1CCNC1)CCC2 | – | -7.28% | – |
| C=C(C)C(=O)O[C@H]1/C(C=O)=C\CC/C(CO)=C/[C@H]2OC(=O)C(=C)[C@@H]2[C@@H]1OC | – | 9.81% | – |
| Cc1nc2cc(C(=O)NCc3ccccn3)nn2c(C)c1Cc1cccc(Cl)c1 | – | -9.98% | – |
| C=CC(C)(O)CC/C=C(/C)COC(=O)C(C)C1CCC(C)(C=C)O1 (stereo not given) | – | 8.61% | – |
| CCCOc1ccc(CCc2nc3cc(-c4c(C)noc4C)ccc3n2CCN2CCOCC2)cc1 | – | -3.99% | – |
| Nc1ncnc2c1c(-c1ccc(Oc3ccccc3)cc1)nn2[C@@H]1CCCNC1 | – | -20% | – |
| C=C1[C@H]2CC[C@H](C(=O)O)[C@@]23CC[C@H](C3)C1(C)C | – | – | inactive |
| Cn1c(=O)c(F)c(Nc2ccc(I)cc2F)c2c(=O)n(CC(O)CO)cnc21 (stereo not given) | – | -14.5% | – |
| CC(C)Oc1ccc(-c2cnc3c(-c4ccnc5ccccc45)cnn3c2)cc1 | – | -13.7% | – |
| N#Cc1ccc(COC[C@H]2O[C@@H](n3c(NCc4ccc(Cl)c(Cl)c4)nc4c(N)ncnc43)[C@H](O)[C@@H]2O)cc1 | – | 2.86% | – |
| C[C@@H](O[C@H]1OCCN(Cc2nn(P(=O)(O)O)c(=O)[nH]2)[C@H]1c1ccc(F)cc1)c1cc(C(F)(F)F)cc(C(F)(F)F)c1 | – | 6.69% | – |
| COCCN(C(=O)c1cc(OC)c(OC)c(OC)c1)c1nc(-c2ccccc2)cs1 | – | 5.9% | – |
| C=C1CC[C@@H](O)[C@]2(C)C[C@H]3OC(=O)C(=C)[C@H]3CC12 (stereo not given in full) | – | 1.13% | – |
| CCOc1ccc(-n2c([C@@H](C)N(Cc3cccnc3)C(=O)Cc3ccc(OC(F)(F)F)cc3)nc3ncccc3c2=O)cc1 | – | 4.98% | – |
| Cn1cc(-c2ccc(S(=O)(=O)n3ccc(/C=C/C(=O)Nc4ccccc4N)c3)cc2)cn1 | 1.46 µM (active) | – | – |
| COc1ccc(NC(=O)c2ccc(C(=N)N(C)C)cc2)c(C(=O)Nc2ccc(Cl)cn2)c1 | – | 2.86% | – |
| C=C1C(=O)OC2/C=C(\C)CC/C=C(\C)CC(OC(C)=O)C12 (stereo not given) | – | 3.33% | – |
| C=CCCN1CCC2(CC1)CN(C(=O)c1c(F)cccc1F)c1ccc(Cl)cc12 | – | – | inactive |
| Cc1ccc(N2CCN(S(=O)(=O)N3CCCCC3)CC2)c(C)c1 | – | -2.41% | – |
